Compounds with a hit are over-represented: about 18% of the library has one in this group of screens.
IL-1B inflam inh: inflammasome signaling inhibition, IL-1 beta readout; THP-1 LPS/ATP IL-1B secretion, AlphaLISA, 16 h; hits give low values; activity change, % at 57.5 µM; actives 4.7% (n = 360,000); in the data active = activity change below about -50%; inconclusive = mostly about -30% to -49%
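THP-1 cells pretreated 1 hr with compounds (up to 57.5 uM final), then stimulated with LPS (250 ng/mL final) plus ATP (1.25 mM final); secreted IL-1B measured by AlphaLISA after 16 hr, decreased signal indicating inhibition.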
HepG2 tox: kills HepG2 cells in TGF-b inhibitor counter-screen; Potency, µM (doses to about 46.1 µM), hits mostly cytotoxic; actives 0.76% (n = 410,000); HepG2 CAGA-GFP viability, ATP luminescence, 18 h
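HepG2 CAGA-GFP cells (1000/well, DMEM with 1% FBS) received compound, then TGF-beta at 500 pg/mL final, and were incubated 18 hours at 37 degrees C. Viability was read by CellTiter-Glo luminescence. Media-only wells were set as complete cell-killing and DMSO as no toxicity.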
TDP1 block: inhibitors of human tyrosyl-DNA phosphodiesterase TDP1; Q9NUW8; recombinant TDP1, AlphaScreen DNA substrate cleavage; Potency, µM (doses to about 130 µM), most hits filed as inhibitors; actives 0.28% (n = 350,000); also: nearly all actives have a fitted effect of over 40% in size
Target sequence (Q9NUW8 whole entry, looked up): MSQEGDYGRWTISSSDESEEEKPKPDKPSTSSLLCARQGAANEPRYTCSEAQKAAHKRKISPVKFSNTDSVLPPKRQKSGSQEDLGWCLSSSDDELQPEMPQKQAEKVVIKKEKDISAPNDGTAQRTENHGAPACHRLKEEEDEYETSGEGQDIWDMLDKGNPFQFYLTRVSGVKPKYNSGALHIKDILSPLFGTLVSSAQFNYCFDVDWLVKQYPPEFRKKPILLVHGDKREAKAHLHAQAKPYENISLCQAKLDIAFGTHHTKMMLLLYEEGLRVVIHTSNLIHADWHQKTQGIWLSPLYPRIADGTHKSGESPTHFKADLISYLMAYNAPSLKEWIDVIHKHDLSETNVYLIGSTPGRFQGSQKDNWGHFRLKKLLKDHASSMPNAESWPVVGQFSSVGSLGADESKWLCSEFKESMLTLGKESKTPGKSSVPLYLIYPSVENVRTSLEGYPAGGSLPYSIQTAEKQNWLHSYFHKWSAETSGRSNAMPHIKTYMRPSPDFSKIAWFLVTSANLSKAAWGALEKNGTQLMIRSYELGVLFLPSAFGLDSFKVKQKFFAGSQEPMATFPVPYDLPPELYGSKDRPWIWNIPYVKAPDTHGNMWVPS
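Here, a 5' biotin and 3' phosphotyrosine-FITC DNA oligonucleotide reports Tdp1 activity: intact substrate bridges AlphaScreen beads, while cleavage leaves a 3' phosphate and drops signal. All incubations at room temperature.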
TDP1 cell noCPT: qHTS for Inhibitors of human tyrosyl-DNA phosphodiesterase 1 (TDP1): qHTS in cells in absence of CPT; DT40 Tdp1-/- hTDP1 cells, no CPT, ATP luminescence, 48 h; Potency, µM (doses to about 46.2 µM), hits mostly inhibitors; actives 15% (n = 420,000); also: nearly all actives have a fitted effect of over 55% in size
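Growth kinetics read by CellTiter-Glo luminescence after ≥48 hr at 37 °C. Cells: DT40 Tdp1-/- stably carrying human TDP1, 400 per well, compound exposure in the absence of CPT (DMSO vehicle).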
DT40 TDP1 CPT: growth inhibition of DT40 Tdp1-/-;hTDP1 cells with camptothecin (screen for TDP1 inhibitors) | AID 686979 | Potency, µM (titrated, usually from 46.2 µM), most hits filed as inhibitors | actives 12% (n = 420,000) | chicken DT40 Tdp1-/-;hTDP1 cells + 20 nM CPT, ATP luminescence, 48 h; also: nearly all actives have a fitted effect of over 55% in size
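Cell growth measured by CellTiter-Glo luminescence after a minimum 48 h, 37 C compound exposure with 20 nM CPT in Tdp1-knockout DT40 cells stably expressing hTDP1, seeded 400/well; qHTS titration format.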
TGFb SMAD3 inh: TGF-b pathway inhibition. HepG2 CAGA-GFP TGF-b/SMAD3 reporter, GFP fluorescence, 18 h; TGF-beta stimulated, 500 pg/mL final. Potency, µM (doses to about 46.1 µM), most hits filed as inhibitors. actives 1.2% (n = 410,000); also: nearly all actives have a fitted effect of over 65% in size
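Read-out: total well GFP (ex488/em500-530) summed from mean per-cell fluorescence. Cells: HEPG2 CAGA-GFP, 1% FBS DMEM, 18 h at 37 degrees C with 500 pg/mL final TGF-beta. Unstimulated wells served as the full-inhibition control; stimulated DMSO wells = 0%.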
A number is an active result; i = inactive; ? = inconclusive; nt = no result given; [ ] = dose if it differs, or a comment. Unless noted, calls follow the shape of the dose curve; as a rule, active = well fitted curve in the direction sought with a large enough effect; inconclusive = small, poorly fitted or top-dose-only effect, or another doubt; inactive = no such curve, though single readings can be large; an effect the other way counts as inactive or inconclusive.

SMILES	IL-1B inflam inh	HepG2 tox	TDP1 block	TDP1 cell noCPT	DT40 TDP1 CPT	TGFb SMAD3 inh
CN1OC[C@@H]2CN(C(=O)Cc3ccccc3)[C@H](c3ccccc3Br)C[C@@H]21	i	i	nt	i	i	i
CN1C(=O)C2(Nc3ccccc3-c3nc4ccccc4n32)c2ccccc21 (stereo not drawn)	i	i	i	i	i	i
Cc1ccc2nc3c(cc(C(=O)NCc4ccco4)c(=N)n3C(C)C)c(=O)n2c1	nt	i	nt	i	i	i
CCCc1nnc(NC(=O)Cc2coc3ccc(C(C)C)cc23)s1	nt	i	i	?	?	i
N#CC1C=Cc2ccccc2N1C(=O)c1ccccc1 (stereo not drawn)	i	i	i	i	i	i
CCOC(=O)/C=C1/SCC(=O)N1CC(=O)c1ccc[nH]1	i	i	nt	i	i	i
NC(=S)NN=C1CSSC1	-100	11µM	nt	3.7µM	7.3µM	10µM
O=C(Nc1ccccc1)N(Cc1cccs1)c1ccc(Cl)cc1	nt	i	i	?	?	i
CCCNc1ncnc2c1c(-c1ccccc1)cn2-c1ccccc1	nt	i	i	23.1µM	14.6µM	?
N#CCCN1C(=O)C2(OCCO2)c2ccccc21	i	i	nt	i	i	i
CC(C)c1ccc(NC(=O)Cc2c(C(=O)O)n(C)c3ccccc23)cc1	i	i	nt	i	i	i
NC(=O)C1CCN(c2oc(-c3ccc(F)cc3)nc2S(=O)(=O)c2ccccc2)CC1	i	i	i	?	?	i
Cc1ccccc1NC(=O)C(C)c1cccc(C(=O)c2ccccc2)c1 (stereo not drawn)	i	i	i	?	i	i
COc1ccc(Cn2c(-c3ccc(C)cc3)nc3c(c(=O)c4ccccc4n3C)c2=O)cc1	i	i	nt	?	14.6µM	i
CCOC(=O)C(C)Sc1ncc(-c2ccc(Cl)cc2)cn1 (stereo not drawn)	i	i	nt	i	4.6µM	i
Cc1cccc(S(=O)(=O)c2cn(Cc3ccc(F)cc3)c3cc(N4CCOCC4)c(F)cc3c2=O)c1	nt	i	i	?	?	i
C=CCC[C@@H](Cc1ccc(F)cc1)C(=O)OC[C@H](C)NC(=O)[C@@H](CC=C)CC(=O)N(CCO)Cc1ccccc1	?	i	i	21µM	?	13µM
CO[C@@H](CCOCc1ccccc1)C[C@H]1O[C@H](C(=O)OC(C)C)C=C[C@@H]1C	nt	nt	i	nt	nt	nt
Clc1ccc(/C=C/c2nc3ccccc3[nH]2)cc1	i	11µM	i	?	?	i
CCCC(CCC)C(=O)Nc1cc(-c2cn3cccnc3n2)ccc1OC	nt	i	i	i	i	i
CCCCn1c(SCc2ccc(Cl)cc2)nc2c1c(=O)[nH]c(=O)n2C	i	i	i	13µM	13µM	i
COc1ccccc1Nc1nnc(SCc2cc(=O)n3ccsc3n2)s1	i	i	i	23µM	?	i
O=C(NCc1ccccc1)C1C(c2ccc3c(c2)OCO3)=Nc2ccccc2N1C(=O)c1ccccc1 (stereo not drawn)	i	nt	nt	14.6µM	23.1µM	nt
CCC(=O)N1N=C(c2ccc(NS(=O)(=O)c3ccccc3)cc2)CC1c1ccco1 (stereo not drawn)	i	i	i	23µM	?	?
CCN(CC)C(=O)COc1ccc2c(-c3ccc(OC)cc3)cc(=O)oc2c1	i	i	79µM	?	?	i
SMILES	IL-1B inflam inh	HepG2 tox	TDP1 block	TDP1 cell noCPT	DT40 TDP1 CPT	TGFb SMAD3 inh
O=C(NCCc1ccccc1)C1CCCN(c2nc3ccccc3s2)C1 (stereo not drawn)	i	i	i	?	i	i
CCOC(=O)c1sc(Nc2ccc(F)cc2)nc1C	i	i	i	?	?	?
CC(C)c1nc2sc3c(N4CCCCC4)ncnc3c2c2c1CCCC2	nt	i	i	i	i	i
CC(C)(C)c1nc(SCC(=O)N2CCCC2)c2ccccc2n1	i	i	i	16µM	21µM	?
OCc1nnn(-c2cccc(C(F)(F)F)c2)c1CO	i	i	i	i	i	?
COc1cccc(S(=O)(=O)NC2CCN(C#N)C2)c1 (stereo not drawn)	nt	i	i	nt	nt	i
CCCc1c(-c2ccccc2Br)ncn1Cc1ccccc1OC	i	nt	nt	2.3µM	2.3µM	nt
Cc1ccc(C2Nc3cccc4cccc(c34)N2)s1	i	i	i	18µM	?	i
Cc1ccc(CC(=O)Nc2c(C(=O)N3CCN(c4ccccc4)CC3)oc3ccccc23)cc1	nt	i	i	?	23µM	?
CCn1c(C)c(C)c2cc(C(=O)NCC(C)c3ccccc3)ccc21 (stereo not drawn)	nt	i	i	29µM	16µM	i
Cc1cc(S(=O)(=O)Nc2cccnc2)c(C)s1	i	i	i	i	i	i

Bioassay records from PubChem.
